Source: PubChem BioAssay AID1745848 (National Center for Advancing Translational Sciences (NCATS), 2022)
The campaign covered roughly 2,100 compounds. About 940 (45%) were called active. Roughly 48% stayed inconclusive and do not appear here. Calls follow the shape of the dose curve; as a rule, active = well fitted inhibition curve with a large enough effect; inconclusive = small, poorly fitted or top-dose-only effect; inactive = no such curve, though single readings can be large or run the other way. The set was probably picked from earlier hits. This is one part of the list.

Test: Confirmatory qHTS for Inhibitors of ATXN expression; also: nearly all actives have a fitted effect of over 65% in size
Conditions: ATXN2-luciferase reporter cells, luminescence, 24 h; series mostly up to 11.5 µM
Procedure, shortened: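 A titration, incubated 24 h with reporter cells expressing ATXN2-luciferase. Luminescence (SteadyGlo) gives ATXN2 expression, multiplexed GF-AFC fluorescence gives viability; normalised to DMSO and medium-only wells.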
Potency is read from the fitted curve at half-maximal effect.

SMILES	Potency
CCc1nc2c(OCCOc3ccc(F)cc3)cccn2c1N(C)C(=O)c1ccco1	inactive
COC1C=CC=C(C)C(=O)NC2=CC(=O)C(N)=C(CC(C)CC(OC)C(O)C(C)C=C(C)C1OC(N)=O)C2=O (stereo not given)	0.282 µM (active)
COc1ccc(CNCC(O)(c2ccc(Cl)cc2)c2ccc(Cl)cc2)cc1OC	3.16 µM (active)
COc1ccc(Cn2cc3c(-c4ccc(F)cc4)nnc-3c3cc(OC)c(OC)cc32)cc1	1.78 µM (active)
Cc1cccc(OCCCC(=O)Nc2nccs2)c1	3.16 µM (active)
CC(=O)NC(c1ccco1)c1cc(Cl)c2cccnc2c1O (stereo not given)	3.16 µM (active)
O=C(CCC(=O)Nc1cc(C(F)(F)F)ccc1Cl)N/N=C\c1cc([N+](=O)[O-])ccc1O	3.16 µM (active)
Fc1ccc2[nH]c3c(N4CCSCC4)ncnc3c2c1	12.6 µM (active)
COc1cccc(N2CCN(c3nc(-c4ccccc4C)cc(=O)[nH]3)CC2)c1	0.398 µM (active)
CCCCCCc1cc2cc(S(=O)(=O)c3ccc(C)cc3)c(=O)oc2cc1O	inactive
O=C(CNC(=O)c1ccc(F)cc1)N/N=C/c1cc(Br)ccc1OC(=O)/C=C/c1ccco1	15.8 µM (active)
CCCCCc1ccc(OCCCC[n+]2cccc(C)c2)c(CCCCC)c1	14.1 µM (active)
COc1ccc(/C=N/NC(=O)c2cccc([N+](=O)[O-])c2)c2ccccc12	3.16 µM (active)
N=c1c2c(n(Cc3ccc(Br)cc3)c3c1CCC3)CCCC2	1.12 µM (active)
O=C(c1ccoc1)N1CCN(c2cc(-c3ccco3)nc3cc(-c4ccccc4)nn23)CC1	25.1 µM (active)
CC(=O)NC(c1ccco1)c1ccc2cccnc2c1O (stereo not given)	1.41 µM (active)
O=c1cc(-c2c(F)c(F)c(F)c(F)c2F)oc2ccccc12	3.55 µM (active)
COc1ccc2nc(C)cc(Nc3ccc(N4CCOCC4)cc3)c2c1	15.8 µM (active)
COc1cccc(CN(C)C(=O)CNC(=O)c2ccc(-c3ccccc3)cc2)c1OC	14.1 µM (active)
CCCC(=O)NC(c1ccc(C(C)C)cc1)c1ccc2cccnc2c1O (stereo not given)	0.178 µM (active)
CCOC(=O)c1ccc(NC(=O)C2CCCN(S(=O)(=O)c3ccc(F)cc3)C2)cc1 (stereo not given)	28.2 µM (active)
O=C(CN1C(=O)c2ccccc2S1(=O)=O)c1ccc(O)c(O)c1	inactive

SMILES	Potency
CCn1c(C)nc2cc(C(=O)N/N=C(\C)c3ccc(OC)cc3O)ccc21	15.8 µM (active)
COc1nn(-c2ccccc2)c(=O)c(Cl)c1Cl	1.41 µM (active)
O=C1C=CCC(/C=C/c2ccccc2)O1 (stereo not given)	6.31 µM (active)
O=C(N/N=C/c1cc(Br)ccc1O)c1ccncc1	0.794 µM (active)
O=C(NCc1ccccc1)C1=C[C@@H](c2csc3ccccc23)C[C@@H](OCCCCO)O1	3.55 µM (active)
CN(c1ccccc1)S(=O)(=O)c1cccc(NC(=O)c2cc(=O)c3ccccc3o2)c1	28.2 µM (active)
c1ccc(-c2nnc(-c3ccccn3)nc2NC2CCCCC2)cc1	1.12 µM (active)
COC(=O)[C@H]1C[C@H](OC(=O)NC2CC2)[C@@]2(O)CN(S(=O)(=O)c3ccc(C)cc3)CC2[C@H]1C(=O)OC (stereo not given in full)	inactive
COc1cccc(CN(C)C(=O)c2ccc(OCC(=O)Nc3cccc(C(F)(F)F)c3)c(OC)c2)c1	15.8 µM (active)
O=C(Nc1nc(-c2ccccn2)cs1)c1ccc(F)c(S(=O)(=O)N2CCOCC2)c1	1.78 µM (active)
Oc1[nH]c2ccc(Br)cc2c1N=NC(=S)N1CCOCC1	0.631 µM (active)
C/C(=N\NC(=O)c1ccc(Cl)c(Cl)c1)c1ccccn1	0.178 µM (active)
CCOc1ccc(/C=C/[N+](=O)[O-])c2ccccc12	15.8 µM (active)
O=C(NCc1ccccc1C(F)(F)F)c1cccc2c1C(=O)c1ccc(N3CCC(N4CCCCC4)CC3)cc1S2(=O)=O	3.16 µM (active)
CCN1CC2=C(OC(N)=C(C#N)C2c2cccs2)/C(=C\c2cccs2)C1 (stereo not given)	inactive
O=S(=O)(c1ccc(F)cc1)c1snnc1-c1ccccc1	15.8 µM (active)
Cc1nc(N/N=C/c2ccc(O)cc2O)cc(N2CCOCC2)n1	11.2 µM (active)
CN(C)CCNc1ncnc2c1sc1nc(N3CCOCC3)c3c(c12)CC(C)(C)SC3	15.8 µM (active)
Cc1ccnc(N2C(=O)c3cccc4c([N+](=O)[O-])ccc(c34)C2=O)c1	28.2 µM (active)
CC(=O)Nc1cccc(-c2ccnc3c2CC(C)(C(=O)Nc2cccc(Oc4ccccc4)c2)O3)c1 (stereo not given)	25.1 µM (active)
O=C(CN1C(=O)c2ccccc2S1(=O)=O)N1CCc2ccccc21	0.447 µM (active)
O=C(Nc1ccc2c(c1)CCC2)C1CCN(c2c3c(nc4ncnn24)CCC3)CC1	7.94 µM (active)

SMILES	Potency
CCCCn1c2ccc(F)cc2c2nnc(NN)nc21	28.2 µM (active)
CC[n+]1c(C=C2C=C(C)OC(C)=C2)sc2ccccc21	6.31 µM (active)
Cc1cc(Oc2ccc(Cl)cc2)nc(-c2ccccn2)n1	inactive
CC(=O)Nc1sc2c(c1-c1nc3ccccc3s1)CN(C(C)C)CC2	10 µM (active)
CCOc1cc(C=C(C(=O)OC)C(=O)OC)ccc1OCc1ccc([N+](=O)[O-])cc1	25.1 µM (active)
CC1(C(=O)N/N=C/c2ccc([N+](=O)[O-])o2)CC1(Br)Br (stereo not given)	22.4 µM (active)
CC(C)(O)C#Cc1ccc([C@@H]2C[C@H]3CN(c4ccccc4)C(=O)[C@]34CCCN24)s1	5.01 µM (active)
Cc1ccc(NC(=O)CSc2n[nH]c(-c3ccccn3)n2)cc1	2.82 µM (active)
CCc1sc(C(=O)Nc2nc(-c3ccccn3)cs2)cc1C	8.91 µM (active)
NC(COCc1ccccc1)c1csc(Nc2ccc(C(F)(F)F)cn2)n1 (stereo not given)	31.6 µM (active)
CN(C)CCNc1ncnc2c1sc1nc(N3CCCC3)c3c(c12)CC(C)(C)OC3	25.1 µM (active)
CCOC(=O)c1c2ccc(OCC(=O)N/N=C/c3ccc(C)cc3)cc2n2ccccc12	11.2 µM (active)
FC(F)(F)c1cc(-c2ccccn2)nc2cc(-c3ccccc3)nn12	inactive
COc1ccc(Nc2nc(N3CCCC3)c3ccccc3n2)cc1	15.8 µM (active)
Nc1ccc2c(c1)OC1(CCCC1)O2	0.316 µM (active)
Cc1ccc(-c2noc(CCCC(=O)NC3CCCC3)n2)cc1	7.94 µM (active)
Oc1c(CN2CCCCC2)ccc2cccnc12	6.31 µM (active)
COc1ccc(/C(C)=N/NC(=O)c2cccc(S(=O)(=O)N3CCCC3)c2)c(O)c1	3.55 µM (active)
C/C(=N\NC(=O)Cc1ccc(Cl)cc1)c1ccccc1O	14.1 µM (active)
CN(C)CCC(c1ccc(Br)cc1)c1ccccn1 (stereo not given)	inactive
Cc1cccc2sc(NNC(=O)c3ccc(S(=O)(=O)N4CC(C)CC(C)C4)cc3)nc12 (stereo not given)	2 µM (active)
O=C(N/N=C/c1c(O)ccc2ccccc12)c1cccnc1	3.16 µM (active)

SMILES	Potency
Cc1cc(C2=NNC(=NC3CC3)SC2)c(C)n1-c1ccccc1F	0.126 µM (active)
Oc1ccccc1C(Nc1nccs1)c1ccc2cccnc2c1O (stereo not given)	2.82 µM (active)
Cc1cccc2sc(NNC(=O)c3ccc(S(=O)(=O)N4CCCC(C)C4)cc3)nc12 (stereo not given)	7.94 µM (active)
CCCCC(=O)NC(c1ccc(N(C)C)cc1)c1ccc2cccnc2c1O (stereo not given)	1.26 µM (active)
Cc1ccc2c(c1)N(C)/C(=C/c1cccc[n+]1C)S2	4.47 µM (active)
Cc1cc(C(=O)N/N=C/c2ccc([N+](=O)[O-])s2)n[nH]1	8.91 µM (active)
CCc1nc2ccc(C(=O)Nc3cc(-c4ccccc4)ccc3OC)cn2c1N(CC)CC(=O)N(C)C	28.2 µM (active)
CCN(CC)CCNC1=NCCn2c1cc1cc(OC)ccc12	1.78 µM (active)
Cc1cc(C(=O)N/N=C/c2cc(Br)ccc2OC(=O)c2ccccc2)n[nH]1	2.51 µM (active)
CCOC(=O)C1CCN(c2cc3c(cc2NC(=O)c2ccccc2OCC)n(C)c(=O)n3C)CC1	28.2 µM (active)
COc1ccc(O)c(/C=N/NC(=O)CSc2nnc(C)n2-c2ccccc2)c1	2.82 µM (active)
C=CCOc1ccc(CNc2ccc3[nH]c(=O)[nH]c3c2)cc1OC	inactive
COc1ccc(Cc2nnc(N/N=C/c3ccccc3O)[nH]c2=O)cc1OC	1.58 µM (active)
OC(CN1CCCCC1)Cn1c2ccc(Cl)cc2c2cc(Cl)ccc21 (stereo not given)	3.16 µM (active)
COC(=O)C1=C(C)N(Cc2ccccc2)C(=NCCc2ccccn2)N[C@H]1c1cccc(C(F)(F)F)c1	3.16 µM (active)
COc1ccccc1N1CCN(Cc2cc(Br)c(O)c3ncccc23)CC1	3.55 µM (active)
CSc1nc(-c2ccc(Cl)cc2)nc(N)c1C#N	2.82 µM (active)
COc1ccccc1-c1ccc2c(c1)C(C)(Cc1cccc(F)c1)C(=O)N2 (stereo not given)	28.2 µM (active)
CCCCOC(=O)/C=C\C(=O)NC(N)=O	17.8 µM (active)
